Our source for the Potency values is PubChem BioAssay (NCATS).

Experiment [1] concerns the target Cytochrome P450 1A2 (Homo sapiens) (UniProt P05177). The experiment in a line: p450-cyp1a2 (AID 410; calls by dose curve; further: potency means the concentration at half of the fitted maximal effect). The gist of the method:
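Luminescent readout of luciferin formed from Luciferin-ME by human CYP1A2; data normalized against complete inhibition by 57 uM furafylline. Enzyme 20nM, substrate 100uM at Km, 100mM KPO4 buffer, 60 min reaction at room temperature.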

In experiment [2] the target is Glucocorticoid receptor (Homo sapiens) (UniProt P04150). Description: GR-EFC Redistribution (AID 451; calls by dose curve; further: potency means the concentration at half of the fitted maximal effect). To be noted: CHO-K1 GR-EFC translocation, beta-gal luminescence, 2 h. The gist of the method:
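CHO-K1 cells expressing nuclear EA and GR-ED fragments of b-gal; compounds titrated up to 46 uM final, 2 h at 37 C. GR nuclear translocation read as complemented b-gal luminescence after 1 h RT detection.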

The target of experiment [3] is 3',5'-cyclic-AMP phosphodiesterase 4B (Homo sapiens) (UniProt Q07343). The experiment in a line: qHTS Assay for Inhibitors of PDE-IV (AID 607; active means well fitted activation curve with a large enough effect in the main read-out, with a control signal flat, not every such curve was filed as active). In outline:
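ACTOne HEK293 cells carry a modified cAMP-gated CNG channel and express endogenous PDE4; plated 1000 cells/well, compounds up to 22.9 uM final. Membrane-potential dye fluorescence (ex 535/em 590) was read; parental cells received 10 uM forskolin + 100 uM RO 20-1724.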

The target in experiment [4] is Cytochrome P450 2C9 (Homo sapiens) (UniProt P11712). The experiment in a line: qHTS Assay for Inhibitors and Substrates of Cytochrome P450 2C9 (AID 883). Further: nearly all actives have a fitted effect of over 60% in size. The gist of the method: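 Signal: luciferase luminescence reporting luciferin produced by CYP2C9. Conditions: 10nM enzyme, Luciferin-H 100uM at KM, 25mM KPO4, 37C, 60 min NADPH-driven reaction. Reference: 57uM sulphaphenazole as 100% inhibition.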

Experiment [5] addresses Cytochrome P450 2D6 (Homo sapiens) (UniProt P10635). Description: qHTS Assay for Inhibitors and Substrates of Cytochrome P450 2D6 (AID 891). Further: nearly all actives have a fitted effect of over 60% in size. Further: potency means the concentration at half of the fitted maximal effect. The gist of the method: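 Human CYP2D6 (5 nM) with 30 uM Luciferin-ME EGE (at Km) in 100 mM KPO4, compound preincubated 10 min, then NADPH regeneration system for 60 min at room temperature. Luciferin read by luminescence; normalized to 1.43 uM quinidine.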
A general note: Quantitative high-throughput screening tests each substance at several concentrations.

The target in experiment [6] is Cytochrome P450 2C19 (Homo sapiens) (UniProt P33261). Description: qHTS Assay for Inhibitors and Substrates of Cytochrome P450 2C19 (AID 899). Further: nearly all actives have a fitted effect of over 60% in size. Further: potency means the concentration at half of the fitted maximal effect. In outline:
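Signal comes from luciferase acting on luciferin released by CYP2C19-mediated hydroxylation of Luciferin-H EGE, 10uM (KM). Assay mix: 5nM enzyme, 50mM KPO4; 60 min at 37C with NADPH regeneration. Data normalized against 57uM ketoconazole.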

Experiment [7] concerns the target Mitogen-activated protein kinase 10 (Mus musculus) (UniProt Q61831). Description: JNK3 AlphaScreen Assay (AID 530; active means well fitted curve in either direction with a large enough effect, not every such curve was filed as active;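 further: kinase came from lysate of stimulated human HepG2 cells; signal reports phosphorylation of biotinylated GST-cJun 1-79 at Ser73 with 10 µM ATP; series mostly up to about 57 µM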). In outline: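 Pre-activated (IL-1β/TNFα) JNK3 in HepG2 lysates phosphorylates biotin-GST-cJun(1-79), 10 uM ATP; anti-phospho-cJun(Ser73) AlphaScreen read at room temperature, pH 7.6 Tris buffer. Compounds pre-incubated 15 min as titrations.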
In general terms: Bead proximity is the source of the signal in Alpha formats.

Unmarked numbers belong to inactive results. Results filed as inconclusive are left out. Calls of active or inactive are those of the source. Unless noted, the call rests on the fitted dose curve; in most records, active means well fitted inhibition curve with a large enough effect; inconclusive means small, poorly fitted or top-dose-only effect; inactive means no such curve, though single readings can be large or run the other way.

Sequence of 3',5'-cyclic-AMP phosphodiesterase 4B (Homo sapiens) (Q07343 whole entry, looked up): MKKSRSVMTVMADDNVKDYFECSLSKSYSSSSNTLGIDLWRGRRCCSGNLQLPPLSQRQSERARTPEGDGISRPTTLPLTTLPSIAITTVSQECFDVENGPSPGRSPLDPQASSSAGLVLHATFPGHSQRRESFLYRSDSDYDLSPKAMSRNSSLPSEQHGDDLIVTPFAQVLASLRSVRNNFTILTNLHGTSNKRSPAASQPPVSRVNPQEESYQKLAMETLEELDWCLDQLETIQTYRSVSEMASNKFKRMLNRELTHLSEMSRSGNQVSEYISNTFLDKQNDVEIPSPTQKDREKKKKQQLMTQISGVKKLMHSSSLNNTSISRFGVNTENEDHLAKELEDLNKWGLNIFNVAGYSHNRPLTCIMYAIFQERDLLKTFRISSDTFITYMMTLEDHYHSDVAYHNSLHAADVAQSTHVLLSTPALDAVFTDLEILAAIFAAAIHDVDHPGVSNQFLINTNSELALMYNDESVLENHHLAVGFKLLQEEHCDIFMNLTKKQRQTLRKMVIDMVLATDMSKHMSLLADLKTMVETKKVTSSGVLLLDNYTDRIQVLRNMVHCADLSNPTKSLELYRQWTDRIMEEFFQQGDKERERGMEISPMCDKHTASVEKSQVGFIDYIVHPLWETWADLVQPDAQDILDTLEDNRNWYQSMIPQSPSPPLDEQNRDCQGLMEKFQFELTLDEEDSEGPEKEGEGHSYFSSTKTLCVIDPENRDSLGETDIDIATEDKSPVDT
Sequence of Cytochrome P450 1A2 (Homo sapiens) (P05177 whole entry, looked up): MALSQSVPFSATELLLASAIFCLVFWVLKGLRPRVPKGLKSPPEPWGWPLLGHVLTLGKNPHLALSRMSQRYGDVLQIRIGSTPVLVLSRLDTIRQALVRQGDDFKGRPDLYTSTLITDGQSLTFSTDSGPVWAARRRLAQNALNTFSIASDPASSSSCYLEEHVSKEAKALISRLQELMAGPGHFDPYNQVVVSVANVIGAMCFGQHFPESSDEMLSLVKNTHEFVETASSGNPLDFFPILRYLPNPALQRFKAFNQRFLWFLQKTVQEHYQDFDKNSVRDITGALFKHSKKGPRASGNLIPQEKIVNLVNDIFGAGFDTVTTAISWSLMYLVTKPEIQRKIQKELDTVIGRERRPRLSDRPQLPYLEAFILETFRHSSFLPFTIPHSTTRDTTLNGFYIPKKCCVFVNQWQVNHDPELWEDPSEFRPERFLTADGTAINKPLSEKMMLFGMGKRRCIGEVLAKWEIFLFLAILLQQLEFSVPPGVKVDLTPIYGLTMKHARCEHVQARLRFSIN
Sequence of Cytochrome P450 2C19 (Homo sapiens) (P33261 whole entry, looked up): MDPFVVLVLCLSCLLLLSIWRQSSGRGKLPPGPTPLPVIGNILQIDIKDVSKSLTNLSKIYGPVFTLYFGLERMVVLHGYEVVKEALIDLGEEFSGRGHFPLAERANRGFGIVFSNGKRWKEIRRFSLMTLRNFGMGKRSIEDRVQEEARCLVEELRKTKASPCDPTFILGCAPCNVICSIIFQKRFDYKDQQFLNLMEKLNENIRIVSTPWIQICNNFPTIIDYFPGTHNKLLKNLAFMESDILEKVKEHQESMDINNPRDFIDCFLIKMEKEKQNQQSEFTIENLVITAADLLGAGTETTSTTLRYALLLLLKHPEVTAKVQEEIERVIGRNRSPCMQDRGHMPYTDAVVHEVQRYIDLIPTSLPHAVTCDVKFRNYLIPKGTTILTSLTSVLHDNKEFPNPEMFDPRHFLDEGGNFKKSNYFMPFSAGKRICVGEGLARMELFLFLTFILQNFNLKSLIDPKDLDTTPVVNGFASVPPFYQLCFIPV
Sequence of Cytochrome P450 2C9 (Homo sapiens) (P11712 whole entry, looked up): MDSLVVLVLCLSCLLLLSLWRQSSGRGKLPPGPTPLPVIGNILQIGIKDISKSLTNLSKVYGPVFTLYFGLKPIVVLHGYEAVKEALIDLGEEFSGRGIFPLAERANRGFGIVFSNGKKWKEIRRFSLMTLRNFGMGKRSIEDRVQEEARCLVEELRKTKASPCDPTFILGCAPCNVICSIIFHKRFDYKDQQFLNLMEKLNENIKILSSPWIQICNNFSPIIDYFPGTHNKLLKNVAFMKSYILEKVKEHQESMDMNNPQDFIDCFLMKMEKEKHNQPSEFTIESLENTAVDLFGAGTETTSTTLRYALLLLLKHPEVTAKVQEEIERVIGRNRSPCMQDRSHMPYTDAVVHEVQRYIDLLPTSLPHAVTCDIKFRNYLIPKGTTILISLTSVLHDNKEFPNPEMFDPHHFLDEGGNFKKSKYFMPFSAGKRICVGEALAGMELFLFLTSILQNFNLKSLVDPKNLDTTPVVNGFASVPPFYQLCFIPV
Sequence of Glucocorticoid receptor (Homo sapiens) (P04150 whole entry, looked up, the tested form may be a part): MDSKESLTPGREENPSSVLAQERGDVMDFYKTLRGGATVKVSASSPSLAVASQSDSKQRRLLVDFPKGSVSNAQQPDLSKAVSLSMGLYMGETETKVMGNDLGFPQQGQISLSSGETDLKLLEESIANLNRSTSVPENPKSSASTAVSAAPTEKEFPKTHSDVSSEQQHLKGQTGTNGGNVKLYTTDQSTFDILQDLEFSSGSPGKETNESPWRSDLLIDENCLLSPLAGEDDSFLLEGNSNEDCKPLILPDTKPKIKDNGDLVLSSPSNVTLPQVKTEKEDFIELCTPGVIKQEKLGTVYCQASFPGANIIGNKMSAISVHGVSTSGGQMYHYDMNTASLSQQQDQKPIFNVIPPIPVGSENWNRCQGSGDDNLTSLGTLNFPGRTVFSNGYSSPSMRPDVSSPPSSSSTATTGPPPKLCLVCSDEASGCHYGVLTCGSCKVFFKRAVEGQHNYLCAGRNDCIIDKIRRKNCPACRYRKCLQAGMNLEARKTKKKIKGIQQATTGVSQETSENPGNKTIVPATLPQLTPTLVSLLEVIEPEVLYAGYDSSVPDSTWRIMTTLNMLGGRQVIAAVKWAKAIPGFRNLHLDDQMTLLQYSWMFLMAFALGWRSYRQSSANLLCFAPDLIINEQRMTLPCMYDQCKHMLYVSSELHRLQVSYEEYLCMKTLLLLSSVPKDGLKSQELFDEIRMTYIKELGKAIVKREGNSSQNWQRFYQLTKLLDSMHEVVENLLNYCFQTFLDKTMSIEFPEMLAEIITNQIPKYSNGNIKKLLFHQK
Sequence of Cytochrome P450 2D6 (Homo sapiens) (P10635 whole entry, looked up): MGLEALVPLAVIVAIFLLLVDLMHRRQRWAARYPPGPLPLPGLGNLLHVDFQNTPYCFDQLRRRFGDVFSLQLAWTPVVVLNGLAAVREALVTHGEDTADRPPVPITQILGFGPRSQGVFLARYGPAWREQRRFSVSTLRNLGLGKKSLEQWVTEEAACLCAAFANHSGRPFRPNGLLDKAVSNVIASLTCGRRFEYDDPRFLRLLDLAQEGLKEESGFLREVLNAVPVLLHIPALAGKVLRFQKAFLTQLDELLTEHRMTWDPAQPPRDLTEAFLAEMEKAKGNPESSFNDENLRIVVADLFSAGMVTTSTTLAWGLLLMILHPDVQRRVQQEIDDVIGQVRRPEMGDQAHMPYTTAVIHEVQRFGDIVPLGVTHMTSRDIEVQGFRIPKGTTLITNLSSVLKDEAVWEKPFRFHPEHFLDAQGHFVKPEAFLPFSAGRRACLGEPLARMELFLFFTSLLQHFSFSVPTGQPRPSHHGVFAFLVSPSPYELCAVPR

Turning to `CC(C)C[C@@H](CC(=O)N[C@@H](CCC(=O)O)CC(=O)O)NC(=O)[C@@H]1CCCC[C@H]1NC(=O)C[C@@H](NC(=O)C[C@H](Cc1c[nH]c2ccccc12)NC(=O)[C@@H]1CCCC[C@H]1N)C(C)C`, the Potency entry in experiment [1], in experiment [3], in experiment [4], in experiment [5] and in experiment [6] was “inactive” throughout. Also, the Potency in experiment [2] was over 46 µM.
On to `CC(C)C[C@@H](CC(=O)N[C@@H](CCCN)CC(=O)N[C@@H]1CCCC[C@H]1C(=O)N[C@H](CC(=O)N[C@@H](CCC(=O)O)CC(=O)O)Cc1ccccc1)NC(=O)[C@@H]1CNCC[C@H]1N`, for which the Potency in experiment [1] is 25.1 µM (active); in experiment [2] it was over 46 µM. Moreover, the Potency result in experiment [3], in experiment [4], in experiment [5] and in experiment [6] was “inactive” each time.
Take `NCCC[C@@H](CC(=O)N[C@@H]1CCCC[C@H]1C(=O)N[C@H](CC(=O)N[C@@H](CCC(=O)O)CC(=O)O)Cc1ccccc1)NC(=O)C[C@H](CO)NC(=O)[C@@H]1CNCC[C@H]1N`: the Potency result in experiment [1], in experiment [7], in experiment [5] and in experiment [6] was “inactive” each time. In experiment [2], the Potency is over 46 µM.
Turning to `CC(C)C[C@@H](CC(=O)N[C@@H](CCC(=O)O)CC(=O)O)NC(=O)[C@@H]1CCCC[C@H]1NC(=O)C[C@H](CCCN)NC(=O)C[C@H](Cc1c[nH]c2ccccc12)NC(=O)[C@@H]1CNCC[C@H]1N`, the Potency entry in experiment [1], in experiment [7], in experiment [4], in experiment [5] and in experiment [6] was “inactive” throughout. The Potency in experiment [2] is over 46 µM.
`CC(C)C[C@@H](CC(=O)N[C@@H](CCC(=O)O)CC(=O)O)NC(=O)[C@@H]1CNCC[C@H]1NC(=O)C[C@@H](NC(=O)C[C@H](CO)NC(=O)[C@@H]1CNCC[C@H]1N)C(C)C`: the Potency result in experiment [1], in experiment [3], in experiment [5] and in experiment [6] was “inactive” throughout. In experiment [2], the Potency was over 46 µM.
On to `CC(C)[C@@H](CC(=O)N[C@@H]1CCCC[C@H]1C(=O)N[C@H](CC(=O)N[C@@H](CCC(=O)O)CC(=O)O)Cc1ccccc1)NC(=O)C[C@H](CO)NC(=O)[C@@H]1CNCC[C@H]1N`, for which the Potency result in experiment [1], in experiment [3] and in experiment [5] was “inactive” throughout. The Potency in experiment [2] was over 46 µM.
Take `NCCC[C@@H](CC(=O)N[C@@H]1CCCC[C@H]1C(=O)N[C@H](CC(=O)N[C@@H](CCC(=O)O)CC(=O)O)Cc1c[nH]c2ccccc12)NC(=O)C[C@H](CO)NC(=O)[C@@H]1CCCC[C@H]1N`: the Potency entry in experiment [1], in experiment [7], in experiment [3], in experiment [5] and in experiment [6] was “inactive” in each case. In addition, the Potency in experiment [2] is over 46 µM.
With `CC(C)C[C@@H](CC(=O)N[C@H](CC(=O)N[C@@H]1CCCC[C@H]1C(=O)N[C@H](CC(=O)N[C@@H](CCC(=O)O)CC(=O)O)Cc1c[nH]c2ccccc12)C(C)C)NC(=O)[C@@H]1CCCC[C@H]1N`, the Potency result in experiment [1], in experiment [7], in experiment [4], in experiment [5] and in experiment [6] was “inactive” each time. The Potency in experiment [2] is over 46 µM.
On to `CC(C)C[C@@H](CC(=O)N[C@@H](CCC(=O)O)CC(=O)O)NC(=O)[C@@H]1CCCC[C@H]1NC(=O)C[C@@H](NC(=O)C[C@H](CO)NC(=O)[C@@H]1CCCC[C@H]1N)C(C)C`, for which the Potency result in experiment [1], in experiment [7], in experiment [3], in experiment [5] and in experiment [6] was “inactive” in each case. Moreover, in experiment [2], the Potency was over 46 µM.
`NCCC[C@@H](CC(=O)N[C@@H]1CCNC[C@H]1C(=O)N[C@H](CC(=O)N[C@@H](CCC(=O)O)CC(=O)O)Cc1c[nH]c2ccccc12)NC(=O)C[C@H](Cc1ccccc1)NC(=O)[C@@H]1CNCC[C@H]1N`: the Potency in experiment [1] is 31.6 µM (active); in experiment [2], over 46 µM. The Potency result in experiment [4], in experiment [5] and in experiment [6] was “inactive” in each case.
Regarding `CC(C)[C@@H](CC(=O)N[C@@H]1CCNC[C@H]1C(=O)N[C@H](CC(=O)N[C@@H](CCC(=O)O)CC(=O)O)Cc1c[nH]c2ccccc12)NC(=O)C[C@H](CO)NC(=O)[C@@H]1CNCC[C@H]1N`, the Potency entry in experiment [1], in experiment [3] and in experiment [5] was “inactive” in each case. Also, the Potency in experiment [2] was over 46 µM.
With `CC(C)C[C@@H](CC(=O)N[C@H](CC(=O)N[C@@H]1CCNC[C@H]1C(=O)N[C@H](CC(=O)N[C@@H](CCC(=O)O)CC(=O)O)Cc1c[nH]c2ccccc12)C(C)C)NC(=O)[C@@H]1CNCC[C@H]1N`, the Potency entry in experiment [1], in experiment [3], in experiment [4] and in experiment [5] was “inactive” in each case. Moreover, the Potency in experiment [2] was over 46 µM.
`CC(C)[C@@H](CC(=O)N[C@@H]1CCCC[C@H]1C(=O)N[C@H](CC(=O)N[C@@H](CCC(=O)O)CC(=O)O)Cc1ccccc1)NC(=O)C[C@H](CO)NC(=O)[C@@H]1CCCC[C@H]1N`: the Potency entry in experiment [1], in experiment [7], in experiment [3] and in experiment [5] was “inactive” each time. For the same compound, the Potency in experiment [2] was over 46 µM.
With `NCCC[C@@H](CC(=O)N[C@@H]1CCNC[C@H]1C(=O)N[C@H](CC(=O)N[C@@H](CCC(=O)O)CC(=O)O)Cc1ccccc1)NC(=O)C[C@H](Cc1c[nH]c2ccccc12)NC(=O)[C@@H]1CNCC[C@H]1N`, the Potency entry in experiment [1], in experiment [7], in experiment [4], in experiment [5] and in experiment [6] was “inactive” in each case. In addition, the Potency in experiment [2] is over 46 µM.
For `CC(C)C[C@@H](CC(=O)N[C@@H](CCCN)CC(=O)N[C@@H]1CCNC[C@H]1C(=O)N[C@H](CC(=O)N[C@@H](CCC(=O)O)CC(=O)O)Cc1c[nH]c2ccccc12)NC(=O)[C@@H]1CNCC[C@H]1N`, the Potency entry in experiment [1], in experiment [3], in experiment [4] and in experiment [5] was “inactive” throughout. Further, the Potency in experiment [2] was over 46 µM.
On to `CC(C)[C@@H](CC(=O)N[C@@H]1CCCC[C@H]1C(=O)N[C@H](CC(=O)N[C@@H](CCC(=O)O)CC(=O)O)Cc1c[nH]c2ccccc12)NC(=O)C[C@H](Cc1ccccc1)NC(=O)[C@@H]1CCCC[C@H]1N`, for which the Potency entry in experiment [1], in experiment [3], in experiment [4], in experiment [5] and in experiment [6] was “inactive” throughout. For the same compound, the Potency in experiment [2] is over 46 µM.
`COc1cc(/C=C\C(=O)CC(=O)/C=C\c2ccc(O)c(OC)c2)ccc1O`: the Potency in experiment [1] was 15.8 µM (active); in experiment [2], over 46 µM; in experiment [5], 15.8 µM (active); in experiment [6] it was 2.51 µM (active). Further, in experiment [7], the Potency result was “inactive”.
